Source: PubChem
In the library only some 1.8% were active in any assay of this set; here they are far more common.
SUMO Mot1 rescue: blocks SUMOylation pathway, rescuing yeast Mot1-301 growth | S. cerevisiae Mot1-301 growth rescue, ATP luminescence, 38.5C; percent above DMSO median, 100 means doubled | growth rescue, % at 18.8 µM | hit rate 1% among 320,000;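 active = every valid replicate shows activation above 250% relative to neutral control wells; inactive = the rest, any valid replicate at or below 250%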;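 also: OY570 slx delta 5 strain wells were the positive control but not used for scaling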
NALP3 yeast inh: inhibitors of NALP3 inflammasome in yeast. Yeast reconstituted NLRP3/ASC/caspase-1, beta-gal luminescence, 24 h. inhibition, % at 10 µM. hit rate 0.39% among 330,000. AID 2825;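 active = inhibition of 50% or more; inactive = inhibition below 50%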;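 also: plate controls were induced DMSO wells for no effect and uninduced yeast grown without galactose for full effect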
NALP1 yeast inh: NALP1 inhibition | hit rate 0.61% among 280,000 | inhibition, % at 10 µM | S. cerevisiae NALP1/ASC/caspase-1 growth, X-gal OD620, 72 h; in the data active = inhibition mostly above about 24%, no sharp cut-off; inactive = mostly below about 32%
PolyA inh: yeast polyadenylation inhibition. S. cerevisiae SKY197-pL101 polyadenylation reporter, beta-gal luminescence; efflux-impaired pdr1/pdr3 knockout yeast; score 100 = 6 SD above DMSO. activity score, % at 12 µM. hit rate 0.02% among 300,000. AID 1875;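 active = lowest replicate activity score at least 50, where 100 means six control SD above control mean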;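 also: yeast exposed to compound for 9 h at 30 °C; higher score means more reporter readthrough which indicates perturbed polyadenylation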
NALP3 confirm: confirmation of NALP3 inhibitors in yeast; inhibition, % at 10 µM; yeast expressing human NALP3, luminescence; hit rate 81% among 1,300; shares compounds with NALP3 yeast inh; in the data active = inhibition above about 48%
Casp1 ASC ctr: active in yeast caspase-1-ASC counter-screen for NALP3 inhibitors; yeast expressing Caspase-1-ASC, luminescence counter screen; inhibition, % at 10 µM; shares compounds with NALP3 yeast inh; hit rate 66% among 1,000; AID 488784
NALP3 yeast rt: retest-confirmed inhibitor of NALP3 in yeast. shares compounds with NALP3 yeast inh. yeast expressing human NALP3, luminescence read-out. inhibition, % at 10 µM. hit rate 53% among 1,000
The depositor's hits bear a star. Rule as the data show it, unless noted: active = inhibition above about 50%; inactive = the rest.

What do the screens show for `CCOc1ccc(/C(O)=C2/C(=O)C(=O)N(CCCN3CCOCC3)C2c2ccc(F)cc2)cc1C` (stereo unspecified)?
SUMO Mot1 rescue: 6.6; NALP3 yeast inh: 50.4*; NALP1 yeast inh: -4.2; PolyA inh: 2.7; NALP3 confirm: 66.7*; Casp1 ASC ctr: 48.1; NALP3 yeast rt: 28.1

How did Cc1cccc(N2C(=O)CN(Cc3cccs3)C2=S)c1 do in these assays?
SUMO Mot1 rescue: 8.7; NALP3 yeast inh: 13.8; NALP1 yeast inh: 2.6; PolyA inh: 18.2

How did CCOc1cc(C=O)ccc1OCCSc1ccc(Cl)cc1 do in these assays?
SUMO Mot1 rescue: 23.3; NALP3 yeast inh: 53.5*; NALP1 yeast inh: 18.7; PolyA inh: -10.1; NALP3 confirm: 47.6*; Casp1 ASC ctr: 57.5*; NALP3 yeast rt: 34.9

Results for COc1cc(/C=C/C(=O)c2ccc([N+](=O)[O-])o2)ccc1O ?
SUMO Mot1 rescue: 120.6; NALP3 yeast inh: 49.1; PolyA inh: -22.2

How did O=C(Nc1ccccc1)NN1CC(=O)N(c2ccc(Cl)cc2)CC1=O do in these assays?
SUMO Mot1 rescue: -2.1; NALP3 yeast inh: 7.5; PolyA inh: -9.2

Results for N#CC(c1ccc(Cl)cc1)c1nc2ccccc2nc1C(F)(F)F (stereo unspecified) ?
SUMO Mot1 rescue: 21.5; NALP3 yeast inh: 18.6; NALP1 yeast inh: 8.4; PolyA inh: 1.9

What do the screens show for `COC(=O)c1ccccc1Oc1ccc(NC(=O)c2ccco2)cc1`?
SUMO Mot1 rescue: 7.0; NALP3 yeast inh: 51.0*; NALP1 yeast inh: 11.5; PolyA inh: 2.3; NALP3 confirm: 68.4*; Casp1 ASC ctr: 48.9; NALP3 yeast rt: 34.9

What do the screens show for `CCC(C)N(C(=O)COc1ccccc1C(=O)NCc1ccccc1)C1CCS(=O)(=O)C1` (stereo unspecified)?
SUMO Mot1 rescue: -11.8; NALP3 yeast inh: -3.8; NALP1 yeast inh: -0.7; PolyA inh: 28.6

What do the screens show for `CC1(C)CC(=O)C(=Cc2cn(-c3ccccc3)nc2-c2ccccc2)C(=O)C1`?
SUMO Mot1 rescue: -15.6; NALP3 yeast inh: 53.9*; PolyA inh: 1.9; NALP3 confirm: 83.2*; Casp1 ASC ctr: 8.3; NALP3 yeast rt: -11.8

What do the screens show for `CCOc1ccc(N2C(=O)C3C4C=CC(CC4)C3C2=O)c([N+](=O)[O-])c1` (stereo unspecified)?
SUMO Mot1 rescue: 12.7; NALP3 yeast inh: 19.9; NALP1 yeast inh: 6.5; PolyA inh: -0.8

Results for O=C(NNC(=O)c1cccc([N+](=O)[O-])c1)c1ccncc1 ?
SUMO Mot1 rescue: -8.9; NALP3 yeast inh: 4.6; NALP1 yeast inh: 9.4; PolyA inh: 16.7

Results for CC(=O)c1cccc(NC(=O)CN(c2ccc(F)cc2)S(C)(=O)=O)c1 ?
SUMO Mot1 rescue: -2.7; NALP3 yeast inh: 17.2; NALP1 yeast inh: -11.9; PolyA inh: 44.6

What do the screens show for `NCCc1nnc(SCc2c(Cl)cccc2Cl)o1`?
SUMO Mot1 rescue: 0.0; NALP3 yeast inh: 83.5*; NALP1 yeast inh: 39.1*; PolyA inh: -68.8; NALP3 confirm: 82.2*; Casp1 ASC ctr: 83.2*; NALP3 yeast rt: 91.5*

How did CNC(=O)/C(C#N)=C/c1ccc(OCCOc2ccccc2)cc1 do in these assays?
SUMO Mot1 rescue: inactive; NALP3 yeast inh: 55.6*; NALP1 yeast inh: 15.3; PolyA inh: -4.3; NALP3 confirm: 72.8*; Casp1 ASC ctr: 57.6*; NALP3 yeast rt: 48.4

Results for CCOC(=O)CCSc1nc2c(c(C(F)(F)F)c1C#N)CCC2 ?
SUMO Mot1 rescue: 2.9; NALP3 yeast inh: 59.7*; NALP1 yeast inh: 13.4; PolyA inh: -28.9; NALP3 confirm: 46.9*; Casp1 ASC ctr: 64.3*; NALP3 yeast rt: 58.7*

What do the screens show for `Cc1cccc(NC(=O)CNc2cc(C)ccc2C)c1`?
SUMO Mot1 rescue: 11.0; NALP3 yeast inh: 22.9; NALP1 yeast inh: 4.4; PolyA inh: -1.4

Results for NCCc1nnc(SCc2c(F)cccc2Cl)o1 ?
SUMO Mot1 rescue: 2.7; NALP3 yeast inh: 77.5*; NALP1 yeast inh: 5.5; PolyA inh: -29.5; NALP3 confirm: 87.8*; Casp1 ASC ctr: 71.5*; NALP3 yeast rt: 83.0*

How did COc1ccc(-c2ccc(/C=N/NC(=O)Cc3nnc(N)s3)o2)cc1Cl do in these assays?
SUMO Mot1 rescue: 10.2; NALP3 yeast inh: 14.3; NALP1 yeast inh: 2.8; PolyA inh: -0.5

What do the screens show for `COC(=O)c1ccc2c(c1O)C(=O)c1ccccc1C2=O`?
NALP3 yeast inh: 53.8*; NALP1 yeast inh: 26.4; PolyA inh: -42.3; NALP3 confirm: 61.1*; Casp1 ASC ctr: 61.0*; NALP3 yeast rt: 51.9*
